# According to PubChem BioAssay (NCI):
# This is part of a sample that, as a whole, favours compounds with a hit. Of some 83,000 tested, about 20% had one in any assay.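 For each line, cells grew in 96-well plates with the test compound present at a single concentration for 48 hours.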 Values without a mark were called inactive. Calls of active or inactive are those of the source. How the source made its calls: active means growth percent below 10; inactive means the rest.
# Key:
# Experiment in all cases: NCI-60 one-dose screen, 48 h (100 = growth as untreated, 0 = no growth, -100 = all killed)
# Conditions in all cases: 10 µM unless noted
# HCT-15 colon = tested on: HCT-15 colon
# HT29 colon = tested on: HT29 colon
# SNB-75 CNS = tested on: SNB-75 CNS
# SNB-19 CNS = tested on: SNB-19 CNS
# U251 CNS = tested on: U251 CNS
# PC-3 prostate = tested on: PC-3 prostate
# SK-MEL-5 melanoma = tested on: SK-MEL-5 melanoma
# UACC-62 melanoma = tested on: UACC-62 melanoma
# LOX IMVI melanoma = tested on: LOX IMVI melanoma
# SK-MEL-28 melanoma = tested on: SK-MEL-28 melanoma
Structure (SMILES),growth (HCT-15 colon),growth (HT29 colon),growth (SNB-75 CNS),growth (SNB-19 CNS),growth (U251 CNS),growth (PC-3 prostate),growth (SK-MEL-5 melanoma),growth (UACC-62 melanoma),growth (LOX IMVI melanoma),growth (SK-MEL-28 melanoma)
Nc1nc2c(c3ncccc13)C(c1cccc(Br)c1)Cc1ncccc1-2 (stereo not drawn),17.6%,0.652% (active),30.1%,31.6%,11.3%,25.6%,31.8%,27.4%,38.9%,55.1%
COc1cnc2c(c1)C(=O)c1c-2n(CCCN2CCCC2)c(=O)c2cc([N+](=O)[O-])ccc12,20.3%,-59.4% (active),-3.27% (active),19.8%,-64.8% (active),15.6%,-96.8% (active),-67.5% (active),-82.3% (active),29.3%
COc1c2ccccc2c(OC)c2[nH]c(=O)ccc12,22.1%,46.6%,-21.3% (active),12.2%,28.4%,67%,-96.7% (active),-6.37% (active),12.1%,25.4%
CCN(CC)CCC(=O)c1ccc(OC)c2ccccc12,107%,109%,89.1%,87%,95.4%,102%,107%,90.6%,86.8%,122%
CN1CCOCCOCCOc2ccccc2NC(=O)c2nc(cnc2N)-c2ccc(cc2)S1(=O)=O,1.6% (active),9.23% (active),52.1%,82.5%,54.6%,53.5%,60.5%,54.3%,30.1%,58.6%
COc1ccc2nc3cc(Cl)ccc3c(N3CCN(c4nccc(Nc5ccccc5)n4)CC3)c2c1,33.8%,54%,52.8%,85.2%,58.5%,55.9%,80.4%,78.9%,44.3%,83.5%
COc1ccc(-c2cc(/C=C3\C(=O)Nc4ccc(Cl)cc43)[nH]n2)cc1,36.1%,11.5%,49.8%,71.1%,34.2%,67.1%,37.9%,40.6%,35.2%,61.7%
CN(C)CC(=O)Nc1ccc(Cn2nnc3c2C(=O)c2nnn(Cc4ccc(NC(=O)CN(C)C)cc4)c2C3=O)cc1,1.94% (active),-52.5% (active),-92.8% (active),-75.1% (active),-82.1% (active),1.37% (active),-95% (active),-66.1% (active),-30.6% (active),-47.5% (active)
COc1cc(-c2cc(-c3nc4ccc(Cl)cc4[nH]3)[nH]n2)cc(OC)c1OC,51.9%,71.7%,68.4%,85%,69.7%,26.1%,-5.65% (active),37.1%,34%,60.1%
O=C(CN1CCN(c2cc3c(cc2F)c(=O)c(C(=O)O)cn3C2CC2)CC1)Nc1nc(-c2ccc(Cl)cc2)cs1,15.7%,10.4%,32.6%,22.5%,8.26% (active),17.7%,10.4%,20.1%,-42.4% (active),42.6%
CCOC(=O)CC(=O)c1c(C)cc(C)cc1C,98.2%,87.7%,112%,96.2%,105%,103%,100%,96.9%,98.5%,118%
COc1cnc2c(c1)C(=O)c1c-2n(CCCN2CCN(C)CC2)c(=O)c2cc([N+](=O)[O-])ccc12,-61.2% (active),-79.4% (active),-93.2% (active),-20.6% (active),-81.2% (active),4.16% (active),-97.5% (active),-77.9% (active),-90.7% (active),-80.6% (active)
Clc1cccc(Nc2nc(Nc3cnc4ccccc4c3)c3[nH]cnc3n2)c1,94.4%,79%,52.4%,80.6%,76.4%,49.2%,53%,47.9%,77.4%,86.4%
COc1ccc(/C=C/C(=O)c2c(O)c(C)c(O)c3c2OC2=CC(O)=C(C(C)=O)C(=O)[C@]23C)cc1,-21.3% (active),-27.2% (active),-33% (active),-14.9% (active),-27.9% (active),-2.15% (active),-85.5% (active),-59.9% (active),-43.4% (active),-50.7% (active)
Nc1nc2c(c3ncccc13)C(c1ccc(Cl)c(Cl)c1)Cc1ncccc1-2 (stereo not drawn),18.2%,6.39% (active),16.4%,32.1%,16.9%,19.5%,19.8%,26.6%,28%,49.2%
COc1cc(-c2c3c(nc4c2c(C)nn4-c2ccccc2)-c2ccccc2C(=O)C3=O)cc(OC)c1OC,85.6%,44.7%,138%,101%,86.7%,53.1%,70.5%,86.7%,35.7%,95%
COc1cc(C2CC(=O)Nc3c2cnn3Cc2ccco2)cc2c1OCCO2 (stereo not drawn),64.9%,88.8%,77.5%,97.9%,84.6%,97.6%,75.5%,75.8%,–,75.7%
CCC(c1ccccc1)C(CC)c1ccc(O)c(O)c1 (stereo not drawn),91.2%,104%,86.4%,116%,96.6%,92.7%,88.3%,81.5%,87.9%,95.4%
COc1ccc2nc3cc(Cl)ccc3c(N3CCN(c4nccc(NCc5ccccc5)n4)CC3)c2c1,47.5%,52.7%,69.2%,96%,69%,78.7%,84%,85.2%,31.3%,80.7%
CCN(CC)CCCCNc1ccc(NCCCCN(CC)CC)c2c1C(=O)c1ccccc1C2=O,76.2%,-54.8% (active),142%,106%,85.5%,94.1%,106%,111%,-56.6% (active),116%
C=C1CC[C@@H]2[C@](C)(COC(C)=O)[C@H](OC(C)=O)CC[C@@]2(C)[C@@H]1CC(Nc1ccc(S(=O)(=O)Nc2ccc(Cl)nn2)cc1)C1=CCOC1=O (stereo partly drawn),-18.4% (active),-18.3% (active),25.2%,76%,-41.2% (active),38.4%,35.8%,-50% (active),-84.6% (active),6.66% (active)
CCOC(=O)/C=C/C(=O)[C@H](CC(C)C)NC(=O)[C@H](Cc1ccccc1)NC(=O)OCc1ccccc1,15.5%,57.9%,69.2%,93.7%,50.8%,68.3%,97.5%,14.4%,-82.9% (active),34.7%
Cn1c(=O)c2c(ncn2CC[N+](C)(C)C)n(C)c1=O,112%,93.8%,90.9%,101%,101%,94.5%,102%,86.9%,99.6%,106%
COc1cc(-c2c3sc(=O)[nH]c3nc3c2c(=O)[nH]n3C(C)C)cc2c1OCO2,101%,103%,85.2%,107%,103%,117%,96.9%,105%,–,99.2%
COc1ccc2nc3cc(Cl)ccc3c(N3CCN(c4ccnc(N5CCN(C)CC5)n4)CC3)c2c1,-23.2% (active),-69.4% (active),90.6%,94.5%,46.1%,63.4%,84.7%,94.1%,-62.5% (active),28.7%
COc1cc2c(cc1O)CCc1cc(O)cc(OC)c1-2,90.7%,95.6%,91.9%,98%,91.3%,93.6%,98.5%,87.2%,93.5%,100%
COc1ccc(/C(=C/c2ccc3ccccc3c2)c2nn[nH]n2)cc1OC,31.1%,5.54% (active),-7.45% (active),51.1%,14.3%,18.6%,23.5%,21.5%,37.6%,56.6%
